Measurements published in PubChem BioAssay AID504891 (National Center for Advancing Translational Sciences (NCATS), 2011).
Screen size: about 390,000 compounds; about 35 (0.009%) were called active. Not shown: some 6% with an inconclusive outcome. Calls come from the whole dose curve; as a rule, active = well fitted inhibition curve with a large enough effect in the polarisation, with a control signal flat (not every such curve was filed as active); inconclusive = small, poorly fitted or top-dose-only effect, or effect the other way, or a change in a side signal; inactive = no such curve, though single readings can be large or run the other way; the % refers to the polarisation. For the sample, actives were picked, then their nearest neighbours and some compounds at random.

Target: Peptidyl-prolyl cis-trans isomerase NIMA-interacting 1 (Homo sapiens) (UniProt Q13526)
Experiment: qHTS Assay to Find Inhibitors of Pin1
Conditions: Pin1 FP peptide displacement, HiFluor488, 10 min; series mostly up to 115 µM; activity, negative = inhibition: at the top concentration
Excerpt: NIH Molecular Libraries Probe Production Network [MLPCN]
NIH Chemical Genomics Center [NCGC]
The unique chemical properties of Pro allow for the adoption of two completely distinct amide bond conformations (cis and trans). Peptidyl-prolyl cis/trans isomerases (PPIases) are evolutionary conserved enzymes that catalyze cis/trans isomerization of peptidyl-prolyl peptide bonds. Distinct from all other PPIases such as cyclophilins and FK506-binding proteins (FKBPs), Pin1 binds a subset of phos.Ser/Thr-Pro-containing proteins using its protein-targeting WW domain and isomerizes only specific phos.Ser/Thr-Pro bonds, which cannot be effectively catalyzed by other known PPIases.
Pin1-catalyzed conformational regulation can control a spectrum of activities of many key regulators in diverse cellular processes such as cell growth, genotoxic and other stress responses, immune response, germ cell development, neuronal differentiation and survival. Pin1 has emerged as a novel molecular timer that modulates its multiple targets at various steps of a given cellular process to synergistically control the amplitude and duration of a cellular response or process. Importantly, Pin1 is tightly regulated by multiple levels and its deregulation has an important role in a growing number of pathological conditions, including cancer, Alzheimer's disease, aging, asthma and microbial infection, providing a potentially new therapeutic option.
The goal of this screen is to find small-molecule inhibitors of Pin1 using a fluorescence polarization competition assay. A HiFluor-488-labeled peptide binds to the active site of Pin1 and can be displaced by compounds. Compounds were screened as a concentration-titration series that ranged from 57 uM to 0.7 nM.
NCGC Assay Protocol Summary:
Pin1 (0.6 uM) was dispensed into black, solid 1536-well plates at 2 uL/well in 10 mM HEPES (pH 7.5), 10 mM NaCl, 0.01% Tween20, 1 mM DTT, and 1% glycerol. Then, 23 nL of compounds or DMSO were delivered to each well using a pin tool. Two uL of Pin1-1b-HiFluor488 peptide (10 mM HEPES (pH 7.5), 10 mM NaCl, 0.01% Tween20, 1 mM DTT, and 1% glycerol, 0.02 uM Pin1-1b-HiFluor488) was then dispensed, and plates were incubated at room temperature for 10 min. The plates were measured on a ViewLux plate reader for fluorescence polarization signal using a 480/20 nM nm excitation filter and 540/25 nM nm S and P emission filters with a 20 second exposure. The %Activity was determined from the corrected fluorescence polarization values. Unlabeled Pin1-1c peptide was used as a control (3.5 mM two-fold serial; 20 uM final concentration) along with a 1x (0.3 uM) and 0x (no-enzyme) Pin1 enzyme control to normalize %Activity of identified inhibitors; 0x enzyme values corresponded to 100%Activity (full inhibition), while 1x Pin1 enzyme values were used to normalize 0%Activity (no inhibition).
Concentration-response curves were fitted to the signals arising from the resulting fluorescence polarization. The concentration-effect curves were then classified based on curve quality (r2), response magnitude and degree of measured activity, and compounds were subsequently categorized based on their curve class.
Keywords: Peptidyl prolyl isomerase, Pin1, fluorescence polarization, MLSMR, MLPCN, NIH Roadmap, qHTS, NCGC

Peptidyl-prolyl cis-trans isomerase NIMA-interacting 1 (Homo sapiens), sequence (Q13526 whole entry, looked up): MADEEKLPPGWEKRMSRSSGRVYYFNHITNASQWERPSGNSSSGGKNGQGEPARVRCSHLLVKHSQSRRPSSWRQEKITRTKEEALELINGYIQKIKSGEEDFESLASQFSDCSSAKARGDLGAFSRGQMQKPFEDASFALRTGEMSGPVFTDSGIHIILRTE

activity, negative = inhibition, inactive:
CCc1cccc(C)c1NS(=O)(=O)c1ccc(-c2cc(C)no2)s1 12.7%
OCCNc1ncnc2oc(-c3ccco3)c(-c3ccco3)c12 -1.56%
CC(=O)N1CCCc2ccc(NS(=O)(=O)c3ccc(F)cc3F)cc21 49.4%
CC(=O)NC(c1cccs1)c1cc(Cl)c2cccnc2c1O (centres undefined) 0.471%
Cc1cccc(N2CCN(S(=O)(=O)c3ccc4[nH]c5c(c4c3)CCCCC5)CC2)c1C 16.4%
Cc1ccc(Cl)cc1NC(=O)Cc1ccc(-n2c(C)nc3cccnc32)cc1 20.3%
CCN(CC)/[N+]([O-])=N/Oc1cc(O/[N+]([O-])=N/N2CCCC2CO)c([N+](=O)[O-])cc1[N+](=O)[O-] (centres undefined) -3.49%
COc1ccc(CNC(=O)COCc2cc(-c3cccs3)on2)cc1OC -2.23%
NC(=O)C1CCN(c2ncc(-c3ccc(Cl)cc3)s2)CC1 6.84%
Cc1cc2c(s1)c1cnn(Cc3c(F)cccc3Cl)c(=O)c1n2C -0.0245%
COc1cccc(OC2=NS(=O)(=O)c3ccccc32)c1 25% [at 163 µM]
c1coc(CCNc2ncnc3ccc(-c4ccc5c(c4)OCO5)cc23)c1 26.5%
CCCCN(CC)CCCNC(=O)Cn1ncc2c([nH]c3ccc(C)cc32)c1=O -1.71%
O=c1c2ccccc2nc2sc(Nc3ccc4c(c3)OCO4)nn12 -1.55%
CCOc1ccccc1NC(=O)Cn1c(=O)n(-c2cccc(C)c2)c(=O)c2c1c1cc(OC)ccc1n2C -2.84%
Cc1c(-c2cccc(NC(=O)C(C)(C)C)c2)nc2ncccn12 4.16%
COc1ccc(Br)cc1C1C2C=CCC(C)C2C(=O)N1Cc1ccccc1 (centres undefined) -1.96%
O=C(Cn1c(-c2cccs2)cc2ccccc21)NCCc1ccc(Cl)cc1 1.33%
Cc1noc(C)c1-c1ccc2ncnc(NCc3ccc(F)c(F)c3)c2c1
Cc1ccc(Cn2c(=O)n(-c3ccc(C)cc3)c(=O)c3c2c2cc(C)ccc2n3C)cc1 -5.52%
COc1ccc(-c2nc(=N)sn2-c2ccccc2)cc1 8.42%
O=C(OCC#CCSc1nnc(-c2ccco2)o1)c1ccc(F)cc1 -1.5%
COc1cccc(C2c3c(ncn(-c4cccc(Br)c4)c3=N)Oc3ccc4ccccc4c32)c1 (centres undefined) 14.3%
CCOC(=O)c1c(N)n(-c2cccc(C)c2C)c2nc3ccccc3nc12 2.25%
CCN(CC)S(=O)(=O)c1ccc2c(c1)N(CC(=O)NCc1ccccc1)C(=O)CS2 -0.42%
CC(=O)Nc1ccc(S(=O)(=O)N2N=NC3C2C2CC4C3(CN(C(=O)OC(C)(C)C)S4(=O)=O)O2)cc1 (centres undefined) 1.34%
CC(=O)OCC(NC(=O)C(Cc1ccccc1)NC(=O)OC(C)(C)C)C1OC(n2ccc(=O)[nH]c2=O)C(OC(C)=O)C1OC(C)=O (centres undefined) -9.82%
C=C1CCN(C(CC(C)C)C(=O)N2CCOCC2)S(=O)(=O)c2ccccc21 (centres undefined) 11.6%
Cc1ccc(S(=O)(=O)NC(N)=NCCC[C@@H](NC(=O)CNC(=O)c2ccccc2)C(=O)Nc2cc(C(F)(F)F)ccc2Cl)cc1 4.14%
COc1cccc(C(=O)NC2CCN(C#N)CC2)c1 -5.15%
CC(=O)c1sc(N2C(=O)c3oc4ccccc4c(=O)c3C2c2ccc(C)cc2)nc1C (centres undefined) -2.64%
COC(=O)c1ccccc1S(=O)(=O)Nc1ccc(OC)cc1 12.7%
COc1cc(C(=O)N2CCN(c3ccc(Nc4ccc(C)cc4)nn3)CC2)cc(OC)c1OC 10.4%
CCCc1cc(=O)n2[nH]c(NCc3ccc(CC)cc3)nc2n1 -1.99%
CCOc1ccc(NC(=O)C(=O)NCCc2csc3nc(-c4ccccc4F)nn23)cc1 14.9%
Cc1cc2n(n1)C(c1cc(C(C)(C)C)c(O)cc1O)Nc1ccccc1-2 (centres undefined) 5.72%
CCC(=O)Nc1ccccc1-c1nc2ccccc2n(CC(=O)Nc2ccc(C)c(C)c2)c1=O -8.24%
COc1cc(OC)c2c(c1C(CCN1CCCCC1)c1ccc(N(C)C)cc1)OC(=O)CC2c1ccc(N(C)C)cc1 (centres undefined) 4.39%
Cc1cc(C)cc(NC(=O)CSc2nc(=O)n(CCN3CCOCC3)c3c2CCC3)c1 -1.89%
Cc1ccc(Nc2c(-c3ccc(Cl)cc3)nc3sccn23)c(C)c1 1.8%
Cc1ccc(-c2nc(=N)sn2Cc2ccccc2)cc1 0.942%
CCOc1ccccc1CNC(=O)c1ccc2c(c1)nc1n2CCC(C)C1 (centres undefined) -1.31%
COc1ccc(C2Nc3ccccc3C(=O)N2Cc2ccccc2)cc1COc1ccc(C(N)=O)cc1 (centres undefined) 29.2%
Cn1nnnc1Sc1ncnc2scc(-c3ccccc3[N+](=O)[O-])c12 0.265%
